Screening data as filed in PubChem.
HCMV antiviral: qHTS Assay for inhibitors of the human cytomegalovirus (HCMV); HFF cells, HCMV-luciferase reporter, 72 h; hits give low values; activity change, negative = inhibition, % at 57.5 µM; hit rate 4.5% among 410,000; in the data active = activity change below about -60%; inconclusive = no clear call, values can overlap the other calls; inactive = above about -39%
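HFF cells seeded 16 h at 37C, treated with compounds, infected with luciferase-reporter HCMV at MOI 1 PFU/cell; luciferase read at 72 h post infection, normalized to buffer-only and Salinomycin controls.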
Pf growth 96h: Primary qHTS for delayed death inhibitors of the malarial parasite plastid, 96 hour incubation; P. falciparum luciferase reporter growth, 96 h; Potency, µM (series often up to 28.7 µM), for the others: at the highest dose activity change, negative = inhibition, actives largely listed as inhibitors; hit rate 6.9% among 320,000; AID 504834, 2011; note: potency is the fitted concentration of half-maximal effect
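Two-generation exposure (96 h) targets delayed-death phenotype. Reporter parasites carrying integrated firefly luciferase, in red cells at 2% hematocrit and 0.05% parasitemia final, kept at 37 C, 5% CO2; luminescence loss indicates inhibition.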
HCV inh: qHTS Assay for Inhibitors of Hepatitis C Virus (HCV); Huh7.5.1 HCVcc-Cre infection, luciferase reporter, 44 h; Potency, µM (series often up to 41.8 µM), inactives show at the top dose activity change, negative = inhibition, hits mostly inhibitors; hit rate 3.4% among 340,000; note: potency is the fitted concentration of half-maximal effect
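Luciferase read-out (15 sec integration) after a 15 min room-temperature substrate step quantifies HCVcc-Cre infection. Cells, 1,000 per well, had compound added 4 h post-plating, then virus at ~0.5 moi, and were cultured 44 h.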
Pf growth 48h: Primary qHTS for delayed death inhibitors of the malarial parasite plastid, 48 hour incubation; P. falciparum luciferase growth in erythrocytes, 48 h; Potency, µM (doses to about 28.7 µM), without a hit: at the highest dose activity change, negative = inhibition, most hits filed as inhibitors; hit rate 5.9% among 310,000; note: potency is the fitted concentration of half-maximal effect
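Compounds are pin-transferred into medium, infected erythrocytes (2% hematocrit, 0.1% parasitemia final) are added, and plates sit one parasite generation at 37 C in 5% CO2. Detection reagent is then added and luminescence measured.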
* marks the source's active call; other numbers are inactive results; u = inconclusive; x = no result shown; [ ] = remark or other dose. Compounds with a hit are over-represented: about 13% of the library has one in this group of screens. Unless noted, calls come from the whole dose curve; as a rule, active = well fitted inhibition curve with a large enough effect; inconclusive = small, poorly fitted or top-dose-only effect, or another doubt; inactive = no such curve, though single readings can be large or run the other way. % is set by controls: 0 for no effect and ±100 for the full control effect.

SMILES	HCMV antiviral	Pf growth 96h	HCV inh	Pf growth 48h
CC(C)COP(=O)(OCC(C)C)C(O)c1ccc(F)cc1 (stereo unspecified)	-100*	u	15%	-4%
CCOC(=O)c1c(NC(=O)CN2CCCCC2)sc2c1CCC(C=O)=C2Cl	14	-66%	2.2µM*	1%
COc1ccccc1CNS(=O)(=O)c1ccc2c(c1)NC(=O)C(C)C(=O)N2 (stereo unspecified)	8	x	x	x
N#Cc1ccc(OCC(O)CN2CCN(C(c3ccccc3)c3ccccc3)CC2)cc1 (stereo unspecified)	1	12µM*	u	u
CCCn1cc(CN2CCC(Oc3ccc(C(=O)N4CCCC4)cc3)CC2)c(C)n1	0	10µM*	-3%	-16%
Cc1ccc(N2C(=O)CSC23C(=O)N(CC(=O)NC2CCCCC2)c2ccccc23)cc1C (stereo unspecified)	-2	x	x	x
COc1cc(SC)ccc1C(=O)NCCOc1ccc(F)cc1	55	-2%	-11%	98%
CCOC(=O)NC1CCc2cc(OC)c(OC)c(OC)c2-c2ccc(OC)c(=O)cc21 (stereo unspecified)	-79*	x	-36%	x
c1ccc(-c2ccc(-c3n(-c4ccccn4)c4ccccc4[n+]3-c3ccccn3)cc2)cc1	-2	15µM*	u	u
CCc1cccc(C)c1NC(=O)c1nc2ccccc2nc1N1CCCCC1	-13	x	x	x
COc1cc(-c2noc(-c3ccco3)n2)cc(OC)c1OC	155	-6%	13µM*	-14%
COc1cc(CNCc2ccccn2)ccc1OCc1ccc(Cl)c(Cl)c1	23	-21%	-21%	17%[5.75 µM]
CCCC(=O)N(Cc1cc2cccc(C)c2[nH]c1=O)c1ccccc1OC	-32	-13%	-29%	12µM*
CCOP(=O)(c1ccc(N(C)C)cc1)C(O)c1ccccc1F (stereo unspecified)	-15	-22%	-13%	-5%
Cc1ccc(S(=O)(=O)c2nnn3c2nc(NCc2ccc4c(c2)OCO4)c2sccc23)cc1	5	x	x	x
O=C(CCS(=O)(=O)c1nc(-c2ccc3c(c2)OCO3)cc(C(F)(F)F)n1)Nc1ccc(F)c(Cl)c1	-100*	x	x	x
CCN(CC)S(=O)(=O)c1cccc(C(=O)NC2CCCCC2)c1	24	1.7µM*	4%	19%
Cc1ccc(CCNCc2c(C(=O)O)c(C)n(-c3ccccc3)c2C)cc1	17	u	-3%	-23%
CCCCN(CC)c1nc(N)c(C#N)c(CC#N)c1C#N	u	3.3µM*	-29%	x
CC(Oc1ccc(C#N)cc1)C(=O)Nc1ccc(-n2cnnn2)cc1 (stereo unspecified)	0	3.3µM*	8%	4.7µM*
COCCn1c(=S)[nH]c2cc(C(=O)N3CCc4ccccc43)ccc2c1=O	-70*	u	u	u
COc1ccc(C(=O)NCCCc2nc3ccccc3n2Cc2cc(C)ccc2C)cc1OC	-10	10µM*	5%[8.37 µM]	12µM*
Cc1nnc(SCC(=O)N2CC(=O)Nc3ccccc32)n1Cc1ccccc1	62	-3%	6%	u
O=C(Nc1ccccc1)[C@H]1[C@H](CO)[C@H]2Cn3c(cccc3=O)[C@H]2N1C(=O)C1CC1	42	x	x	x
CN(C)CCNC(=O)c1ccc(-n2c(-c3ccccc3)cc3c2CCCC3)cc1	-92*	x	x	x
SMILES	HCMV antiviral	Pf growth 96h	HCV inh	Pf growth 48h
O=C(Nc1ccccc1)c1cccc(N2CCCS2(=O)=O)c1	4	x	x	x
Cc1ccc(C(C(=O)NCc2ccco2)N(C(=O)Cn2nnc3ccccc32)c2ccccc2)o1 (stereo unspecified)	-31	15%	-4%	u
CCCc1oc2ccc(NS(=O)(=O)c3ccc(OCC)cc3)cc2c1C(=O)OCC	-65*	x	x	x
COc1ccc2cc3cc(C(=O)N4CCN(c5cccc(Cl)c5)CC4)sc3nc2c1	3	x	x	x
CCOc1ccc(CNC(=O)C2CCCN(S(=O)(=O)c3ccc4c(c3)CCCC(=O)N4)C2)cc1 (stereo unspecified)	-22	x	x	x
CC(Sc1nc(N)cc(=O)[nH]1)C(=O)Nc1sc2c(c1C#N)CCCC2 (stereo unspecified)	-66*	u	u	0%
CC(C)c1ccc(NC(=O)Cn2nnc(C(=O)NCc3ccc(Cl)cc3)c2N)cc1	29	x	x	x
N/C(Cc1ccc(Cl)c(Cl)c1)=N\OC(=O)c1ccc(Br)o1	40	15µM*	3%	15µM*
COc1ccc2c(c1)CC(C(=O)NCCc1ccc(S(N)(=O)=O)cc1)CO2 (stereo unspecified)	-3	x	x	x
O=c1cc(-c2ccc(O)cc2)oc2ccc(O)cc12	84	205%	32µM*	133%
COc1ccc(CNC(=O)c2ccc(N3CCCC3)c(NC(=O)NCc3ccc(C)cc3)c2)cc1	-19	x	x	x
CCc1cccc(NS(=O)(=O)c2ccc3c(c2)NC(=O)C(C)S3)c1 (stereo unspecified)	0	24%	u	18%
COc1cccc(-c2nc(S(=O)(=O)c3ccc(C)cc3)c(N3CCCCC3)o2)c1	-25	x	x	x
COc1ccc(CNC(=O)CCC2N=C3c4ccccc4N=C(SCc4cccc(F)c4)N3C2=O)cc1 (stereo unspecified)	65	x	x	x
CCNc1ccc(C(=O)OCC(=O)NC(C)c2ccccc2)cc1[N+](=O)[O-] (stereo unspecified)	-66*	37%	u	3%
CCOC(=O)[C@H]1[C@H]2COc3ccc(Br)cc3[C@@H]2N2C(=O)CN(Cc3ccccc3)C(=O)[C@@]12C	5	u	-21%	u
CC(=O)C1=C(c2ccc(Br)cc2)N(C(C)=O)n2c(nnc2C2CCCCC2)S1	39	x	x	x
O=C(CSCc1ccc(F)cc1)N1CCc2c([nH]c3ccccc23)C1c1ccc(Cl)cc1 (stereo unspecified)	-20	x	x	x
C=CCNC(=O)/C(=C/c1cn(-c2ccccc2)nc1-c1cccc([N+](=O)[O-])c1)NC(=O)c1ccccc1	8	4.1µM*	-9%	u
O=C(NCc1ccc2c(c1)CCN2C(=O)c1ccncc1)c1ccc(Cl)cc1	-8	x	x	x
CCC1=C2CC[C@H]3C(=O)NC(=O)[C@H]3[C@H]2[C@@]2(Cc3ccccc3)C(=NCC(=O)OC)OC(=O)N2C1=O	-5	0%	2%[8.37 µM]	35%
CCc1ccc(C2C(C(=O)Nc3ccccc3OC)=C(C)Nc3nc(SCc4ccccc4)nn32)cc1 (stereo unspecified)	12	x	x	x
Cc1cccc(C(=O)NCC(=O)OCc2cc(=O)n3nc(C4CC4)sc3n2)c1	0	x	x	x
COc1ccc(C(=O)Nc2cccc(-c3cn4ccsc4n3)c2)cc1OC	62	x	x	x
COc1ccc(Nc2nnc(SC(C(=O)Nc3cc(C)ccc3C)c3ccccc3)s2)cc1 (stereo unspecified)	-100*	u	u	u
Cc1cccc(C)c1OCC(=O)Nc1c(C(=O)c2ccc(Br)cc2)oc2ccccc12	-10	x	x	x
COc1ccccc1CNc1ccc(-c2nc(-c3cccnc3)no2)cc1[N+](=O)[O-]	8	x	x	x
